The source of these data is ChEMBL document CHEMBL3988442, “University of Dundee, Small-Polar-MMV Screening Library” (2021).

Screen size: about 69,000 compounds; about 1,000 (1.4%) showed an effect of 50% or more. This is one part of a sample in which strong results are shown more often than they occur.

The test concerns Leishmania donovani. Put plainly: Leishmania intramacrophage assay. Type of test: functional, organism-based. On the set-up: scale not given: in the data most compounds retested in dose-response had high values.

Consider `COCC(=O)N1CC(c2ccnc(Nc3cc(C(F)(F)F)ccn3)n2)C1`, for which the “Percent Effect” value (30.3 µM, […]) was 23.24%.
The same measure, in the same setting: for `N#Cc1ccc(CN2C(=O)c3ccccc3CS2(=O)=O)cc1` the value was -16.87%.
On to `COc1c(C2CCCN2C(=O)c2c[nH]c3ncccc23)c(C)nn1C` (stereo not given), for which the “Percent Effect” value (30 µM, 30.03 µM) is -19.02%.
Regarding `CCc1ccc(-c2cc(C(F)(F)F)nc(N3CCC(N)CC3)n2)cc1`, for the setting “30.3 µM, […]”, the “Percent Effect” value is 44.83%.
Still for that read-out and setting: for `O=C1CO[C@H]2CN(Cc3cccc4[nH]ccc34)C[C@@H]2N1C1CCOCC1` the value was 12.12%; for `Cc1nc2c(NCC(C)N(C)c3ccccc3)ncnc2o1` (stereo not given), 33.01%.
The same measure, in the same setting: for `Cn1cc(CN2CC[C@@H]3[C@@H](CCC(=O)N3CC3CCNCC3)C2)cn1` the value was 16.61%; for `Cc1ncn(CCNC(=O)Nc2ccc(F)c(Cl)c2)c(=O)c1C`, 0.8424%; for `Cc1ccc(C(=O)N2CCC3(CCN(Cc4ccccn4)C3=O)C2)cn1` (stereo not given), 50.83%.
Same read-out and setting: the value for `O=c1[nH]nc(CNCc2ccc(OC34CCCN(CC3)C4)cc2)[nH]1` (stereo not given) was 39.69%.
Regarding `CCN(c1ccc(C(=O)NCCCN2CCOCC2)cc1)S(=O)(=O)CC`, the “Percent Effect” value (30 µM, 30.03 µM) is 0.6611%.
For the compound `CN1CCCC1(CCCc1cccnc1)C(=O)NCc1nccn1C` (stereo not given), the “Percent Effect” value (30.3 µM, […]) is 27.11%.
With `Cc1noc(C)c1C(=O)N(C)C(C)c1cccnc1` (stereo not given), where the note is “30.3 µM, […]”, the “Percent Effect” value is on record as -5.434%.
On the same count and under the same terms, the value for `Cc1nc(CN2CCc3ncnc(-c4ccsc4)c3CC2)cs1.O=C(O)C(F)(F)F` was 54.86%; that for `CNC(=O)C1Cc2ccccc2CN1CCC#N` (stereo not given) was 1.919%.
For `CC(CN1CCCC1=O)NC(=O)Nc1cccnc1-n1cccn1` (stereo not given), the “Percent Effect” value (30.3 µM, […]) is -2.319%.
The same measure, in the same setting: for `CC(C)NC(=O)N1CCC(c2nnc3n2CCNC3)CC1` the value was -10%; for `CN(Cc1ccccn1)C(=O)[C@H]1CO[C@H]2CCN(CC3CC3)C[C@H]2C1.O=C(O)C(F)(F)F.O=C(O)C(F)(F)F`, 67.47%; for `Cn1ccnc1CN1CCC(F)(F)C2(CCN(c3cccnc3)C2)C1.O=C(O)C(F)(F)F.O=C(O)C(F)(F)F` (stereo not given), 69.63%.
On the same count and under the same terms, for `O=C(c1csc(-c2ccc(C(F)(F)F)cc2)n1)N1CCCNCC1` the value was 53.12%.
The same measure, in the same setting: the value for `Cc1nc2c(c(NCCc3nc4c(s3)CCCC4)n1)CCNCC2` was 49.04%; that for `CCc1nc(NC2CC(=O)N(CC3CCCCC3)C2)ncc1C` (stereo not given) was 15.64%; that for `Cn1cc(C2CN(C(=O)Cc3coc(-c4ccccc4)n3)CCO2)cn1` (stereo not given) was 1.481%.
`COc1ccccc1CCN(C)C(=O)NC(C)c1nncn1C` (stereo not given): the “Percent Effect” value (30 µM, 30.03 µM) is given as 13.36%.
On to `COc1cc(CN2CCC(COCc3ccccc3)CC2)cc(OC)c1`, for which the “Percent Effect” value (30.3 µM, […]) was found to be 11.79%.
On the same count and under the same terms, for `CCc1ccc(Cn2nccc2NC(=O)C2CCS(=O)(=O)C2)cc1` (stereo not given) the value was 28.09%.
Still for that read-out and setting: for `COc1ccc(-c2nnc([C@H]3CCN(C4CCC4)C3)o2)cc1` the value was 5.132%.
Regarding `O=C(c1ccc(Cn2ccccc2=O)o1)N1CCSCC1`, the “Percent Effect” value (30 µM) is listed as 34.1%.
Regarding `Cc1nc2c(c(NCc3cc4ccccc4s3)n1)CCNCC2`, where the note is “30.3 µM, […]”, the “Percent Effect” value is reported as 99.76%.
Same read-out and setting: the value for `Cc1nc2c(c(NCC(O)c3ccccc3Cl)n1)CCNCC2` (stereo not given) was 52.68%; that for `c1ccc(-c2nc3c(c(NCCn4cccc4)n2)CCNCC3)nc1` was 4.707%.
Same read-out and setting: for `Cc1nc2c(c(NC3CCN(Cc4ccccc4)CC3)n1)CCNCC2` the value was 8.424%; for `c1ccc(-c2nc3c(c(NCCn4ccnn4)n2)CCNCC3)nc1`, 12.83%; for `Cc1nc2c(c(NCc3nc4ccccc4s3)n1)CCNCC2`, 11.81%.
For the compound `Cc1nc2c(c(NCc3ccc(-c4ccccn4)s3)n1)CCNCC2`, the “Percent Effect” value (30.3 µM, […]) came out at 74.83%.
Same read-out and setting: for `Cc1nc2c(c(NCC(c3ccccc3C)N(C)C)n1)CCNC2` (stereo not given) the value was 37.15%; for `Cc1nc2c(c(NCC3Cc4ccccc4CN3C)n1)CCNCC2` (stereo not given), 11.22%.
As to `COC[C@@]12CCC[C@@H]1CN(C(=O)CN(C)C)C2.O=C(O)C(F)(F)F`, under “30.3 µM, […]”, the “Percent Effect” value is reported as 2.882%.
The same measure, in the same setting: the value for `CCc1cnc(CCNC(C)CC(=O)Nc2cccc(C)c2C)s1` (stereo not given) was 0.8494%.
Take `COCC1CN(Cc2cccc(C#N)c2)Cc2nccn2C1` (stereo not given): the “Percent Effect” value (30.3 µM, […]) worked out at 20.19%.
On to `CNC[C@H]1CC[C@H](c2cc(CN(C)S(=O)(=O)N(C)C)n(C)n2)CC1.Cl`, for which the “Percent Effect” value (30.3 µM, […]) is 29.88%.
Same read-out and setting: the value for `COCC1CC2(CCN(C(=O)c3ccc(C)nc3)CC2)CO1.O=C(O)C(F)(F)F` (stereo not given) was 25.55%.
For the compound `CN(C)[C@@H]1CCN(C(=O)NC2CCCC2)[C@H]1Cc1cnn(C)c1.O=C(O)C(F)(F)F`, the “Percent Effect” value (30 µM, 30.03 µM) is on record as 11.61%.
With `Cc1cc(N2CCC(c3nccn3Cc3cscn3)CC2)ccn1`, the “Percent Effect” value (30.3 µM, […]) was -14.56%.
On to `Cc1ccc(-c2nc(CNS(=O)(=O)N(C)C)[nH]c2-c2ccccn2)cc1`, for which the “Percent Effect” value (30.3 µM, […]) amounted to 30.48%.
On to `Cc1cnn(CC(C)NCc2nc(-c3ccccn3)no2)c1` (stereo not given), for which, under “30.3 µM, […]”, the “Percent Effect” value amounted to 2.286%.
Turning to `COCC(C)NCc1nc(-c2ccc(C)cc2)c(-c2ccccn2)[nH]1` (stereo not given), the “Percent Effect” value (30.3 µM, […]) is recorded as 71.58%.
Same read-out and setting: for `CN(C)S(=O)(=O)NCc1nc(-c2cccc(F)c2)c(-c2ccccn2)[nH]1` the value was 3.232%.
With `Cc1ccc(-c2nc(CNC(C)CCO)[nH]c2-c2ccccn2)cc1` (stereo not given), where the note is “30.3 µM, […]”, the “Percent Effect” value is given as 67.9%.
`COCc1ccc(C(=O)N2CCOCC2c2ccc(C)o2)cc1` (stereo not given): the “Percent Effect” value (30.3 µM, […]) was found to be 18.1%.
Same read-out and setting: for `O=C(O)C(F)(F)F.c1ccc(C[C@H]2CN(C3CCOCC3)CC[C@H]2OCC2CC2)cc1` the value was 14.89%.
Regarding `O=C(COc1coc(CN2CCCCCC2)cc1=O)c1ccccc1`, the “Percent Effect” value (30 µM, 30.03 µM) was 12.38%.
Take `Cc1cc(C)c2c(NCC3(O)CCCCC3)ncnc2n1`: the “Percent Effect” value (30.3 µM, […]) is on record as -4.66%.
The same measure, in the same setting: the value for `CC(c1c(F)cccc1F)N1CCN(Cc2nccn2C)CC1` (stereo not given) was 28.44%.
As for `O=C(N1CCCC1)N1CCc2ncnc(C3CCOC3)c2CC1` (stereo not given), the “Percent Effect” value (30 µM, 30.03 µM) was -0.6847%.
As to `CN(Cc1cc2cc(F)ccc2[nH]1)C(=O)C1CC(=O)N(C(C)(C)C)C1` (stereo not given), where the note is “30.3 µM, […]”, the “Percent Effect” value is reported as 55.15%.
On to `CN(Cc1cc2cc(F)ccc2[nH]1)C(=O)C1CC(=O)N(C2CC2)C1` (stereo not given), for which, where the note is “30.3 µM, […]”, the “Percent Effect” value is listed as 14.52%.
Same read-out and setting: the value for `CCN1CC(C(=O)N(C)Cc2cc3cc(F)ccc3[nH]2)CC1=O` (stereo not given) was 16.63%; that for `COC(=O)c1ccc(F)c(Cn2nc(C)cc2C)c1` was 38.02%.
Take `O=S(=O)(NC(CO)Cc1c[nH]c2ccccc12)c1cncc(F)c1` (stereo not given): where the note is “30.3 µM, […]”, the “Percent Effect” value is reported as 19.78%.
The same measure, in the same setting: the value for `Cc1ccc(C(=O)N2CCc3c(COCC4CC4)cncc3C2)o1` was -21.23%.
`COCc1nc(CNc2cccc(-c3csc(C)n3)c2)cs1`: the “Percent Effect” value (30.3 µM, […]) is -17.78%.
For `COCc1nc(CNc2cccc(-c3nc(C)c(C)o3)c2)cs1`, the “Percent Effect” value (30.3 µM, […]) turned out to be 3.012%.
Same read-out and setting: for `COCc1nc(CNc2cccc(-c3ncon3)c2)cs1` the value was 70.63%.
In the case of `N#Cc1nccnc1NC1CCN(c2ccccc2Br)C1` (stereo not given), the “Percent Effect” value (30.3 µM, […]) is recorded as -7.134%.
